The results in this text go back to PMC5489143, “One ligand, two regulators and three binding sites: How KDPG controls primary carbon metabolism in Pseudomonas”.

The first assay has as its target T1, RccR-His (Pseudomonas fluorescens SBW25, UniProt A0ACD4XSS6 1-288). Put plainly: SPR (ReDCaT); SPR ReDCaT, 10 mM HEPES pH 7.4, 300 mM NaCl, 3 mM EDTA, 0.05% Tween-20, 25 C; high values mean tight binding. The conditions noted are these: protein: recombinant; tags: C-terminal His (pET42b), not removed; chain copies: 2; label: captured on SA chip through 20-nt ReDCaT single-stranded 3' overhang of strand 2; dsDNA, one strand shown.
For the sequence GATGTAGTGCTTGAAAAAAAGCACTACAAA, the binding signal was 82.8 %Rmax.
With CATGTAGTATGCCCAACCGTGCACTACATA, the binding signal stood at 55.1 %Rmax.
Consider CTTGTAGTTAATTTTTCGTCACCCGTCATA, for which the binding signal was found to be 8.34 %Rmax.
CGGTAGTAGTGCGCAACTTTCTACTACAAA: the binding signal came to 35.9 %Rmax.
With AATGTAGCCCCTTTTTTCAGCCCCTACATG, the binding signal stood at 6.22 %Rmax.
For the sequence CTTGTAGTATAACTACAAGCTTGCTACATC, the binding signal was 158 %Rmax.
Still for that read-out and setting: as for CTTGTGTAGTTTTACTACTCGTATATACAT, the figure is 126 %Rmax.
As for TATGTAGTGAGCAAAAATAATCACTACATA, the binding signal came to 59.1 %Rmax.
For ATGTAGGGTCCGCCGAAGACCACTACCT, the binding signal worked out at 3.18 %Rmax.

A further assay has as its target T1, RccR-His. Put plainly: SPR (ReDCaT); KDPG 0 uM; SPR ReDCaT, 10 mM HEPES pH 7.4, 300 mM NaCl, 3 mM EDTA, 0.05% Tween-20, 25 C; high values mean tight binding. Conditions: protein: recombinant; tags: C-terminal His (pET42b), not removed; chain copies: 2; label: captured on SA chip through 20-nt ReDCaT single-stranded 3' overhang of strand 2; dsDNA, one strand shown.
For the sequence GATGTAGTGCTTGAAAAAAAGCACTACAAA, the binding signal was found to be 67.2 %Rmax.
For the sequence CTTGTAGTATAACTACAAGCTTGCTACATC, the binding signal was determined as 161 %Rmax.
Same read-out and setting: as for CTTGTGTAGTTTTACTACTCGTATATACAT, the figure is 121 %Rmax.

Another assay addresses T1, RccR-His. The experiment in a line: SPR (ReDCaT); KDPG 1 uM; SPR ReDCaT, 10 mM HEPES pH 7.4, 300 mM NaCl, 3 mM EDTA, 0.05% Tween-20, 25 C; high values mean tight binding. The conditions noted are these: protein: recombinant; tags: C-terminal His (pET42b), not removed; chain copies: 2; label: captured on SA chip through 20-nt ReDCaT single-stranded 3' overhang of strand 2; dsDNA, one strand shown.
In the case of GATGTAGTGCTTGAAAAAAAGCACTACAAA, the binding signal is 104 %Rmax.
For the sequence CTTGTAGTATAACTACAAGCTTGCTACATC, the binding signal turned out to be 152 %Rmax.
On the same count and under the same terms, next, CTTGTGTAGTTTTACTACTCGTATATACAT: 116 %Rmax.

The target of another assay is T1, RccR-His. Put plainly: SPR (ReDCaT); KDPG 10 uM; SPR ReDCaT, 10 mM HEPES pH 7.4, 300 mM NaCl, 3 mM EDTA, 0.05% Tween-20, 25 C; high values mean tight binding. The conditions noted are these: protein: recombinant; tags: C-terminal His (pET42b), not removed; chain copies: 2; label: captured on SA chip through 20-nt ReDCaT single-stranded 3' overhang of strand 2; dsDNA, one strand shown.
For GATGTAGTGCTTGAAAAAAAGCACTACAAA, the binding signal is 119 %Rmax.
In the case of CTTGTAGTATAACTACAAGCTTGCTACATC, the binding signal worked out at 125 %Rmax.
As for CTTGTGTAGTTTTACTACTCGTATATACAT, the binding signal worked out at 86.8 %Rmax.

A further assay addresses T1, RccR-His. The experiment in a line: SPR (ReDCaT); KDPG 100 uM; SPR ReDCaT, 10 mM HEPES pH 7.4, 300 mM NaCl, 3 mM EDTA, 0.05% Tween-20, 25 C; high values mean tight binding. Conditions: protein: recombinant; tags: C-terminal His (pET42b), not removed; chain copies: 2; label: captured on SA chip through 20-nt ReDCaT single-stranded 3' overhang of strand 2; dsDNA, one strand shown.
As to GATGTAGTGCTTGAAAAAAAGCACTACAAA, the binding signal came out at 121 %Rmax.
Regarding CTTGTAGTATAACTACAAGCTTGCTACATC, the binding signal was 105 %Rmax.
In the case of CTTGTGTAGTTTTACTACTCGTATATACAT, the binding signal is 29.9 %Rmax.
